For 15 compounds, outcome and potentiation results are on record in PubChem BioAssay.

For part of these data: Measured potencies and affinities stand elsewhere. The source made the active and inactive calls.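 Rule for the calls, unless noted: active = primary screen inhibitor hit that blocks the TRPC4 channel at some tested dose, yielding a dose curve; inactive = the rest.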

Test [1] deals with TRPC4 beta (transient receptor potential cation channel C4), mouse. As to the kind of experiment: TRPC4 cation channel opening, retest – cell-based, Fluo4 calcium, HEK293 TRPC4beta/mu-opioid, duplicates, 10 µM, confirmation (AID 2426;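 active = fluorescence ratio normalized to control raised more than 50% in primary screen plus both repeat runs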). The settings on record: Fluo4 calcium fluorescence, at 10 µM; hits give high values.
The test system of test [2] is transient receptor potential cation channel C4 beta (TRPC4), mouse. As to the kind of experiment: TRPC4 cation channel opening, second retest – cell-based, second round, Fluo4, HEK293 TRPC4beta/mu-opioid, 1 µM, confirmation (AID 2461;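 active = primary screen active and over 50% activation in each of two duplicate runs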). The settings on record: Fluo4 calcium fluorescence, at 1 µM; hits give high values.
For test [3], the system named is TRPC4 (transient receptor potential cation channel C4 beta), mouse. As to the kind of experiment: potentiation of DAMGO EC20 TRPC4 response – cell-based, second round, Fluo-4, HEK293 TRPC4beta/mu-opioid, 1 µM, confirmation (AID 2554;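 active = primary screen hit whose fluorescence ratio, in both repeats, exceeds the weak agonist control mean by 3 SD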). Conditions: DAMGO EC20, Fluo-4 calcium flux, at 1 µM; hits give high values. On the technique in general: A change in cytosolic calcium serves as a functional read-out for many receptors and channels.

Test [4] deals with TRPC4 beta (transient receptor potential cation channel C4), mouse. As to the kind of experiment: potentiation of DAMGO EC20 TRPC4 response – cell-based, Fluo-4, HEK293 TRPC4beta/mu-opioid, confirmation (AID 2555;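 active = primary screen hit whose calcium fluorescence ratio, in both repeats, exceeds the weak agonist control mean by 3 SD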). The settings on record: DAMGO EC20, Fluo-4 calcium flux, at 10 µM; hits give high values.
Test [5] has as its target Short transient receptor potential channel 4 (Mus musculus) (UniProt Q9QUQ5). The test is described as follows: blockers of DAMGO-evoked TRPC4 calcium flux – cell-based, Fluo4, HEK293 TRPC4beta/mu-opioid, confirmation (AID 2636;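 active = calcium signal cut by more than 3 SD below the full-agonist control yet still positive, in both repeats and the earlier primary screen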). Conditions: at 10 µM; hits give high values.
For test [6] the target is unchanged. The test is described as follows: blockers of DAMGO-evoked TRPC4 calcium flux – cell-based, second round, Fluo4, HEK293 TRPC4beta/mu-opioid, 1 µM, confirmation (AID 2637;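 active = calcium signal ratio cut to more than 3 SD under the fully stimulated control mean yet still positive, in both repeats and the primary screen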). The settings on record: at 1 µM; hits give high values.
Test [7] shares this target. The test is described as follows: calcium entry via TRPC4 opening agents – cell-based, HEK293 TRPC4/mu-opioid, Fluo-4 calcium, dose response (AID 434937;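 active = primary screen activator hit with a dose response curve and TRPC4 channel activation at any tested dose; inactive = no activation, no dose response, or not a primary hit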).
Test [8] has the same target. As to the kind of experiment: potentiation of DAMGO-evoked TRPC4 calcium signal – cell-based, HEK293 TRPC4/mu-opioid, Fluo-4 calcium, EC20 DAMGO, dose response (AID 434941;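 active = earlier screen potentiator hit that boosts the TRPC4 ion channel at some dose, with a dose response; inactive = no potentiation, no dose response, or not a prior hit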;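 note: calcium entry triggered by an EC20 dose of DAMGO at the co-expressed mu-opioid receptor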).
Test [9] has the same target. As to the kind of experiment: block of DAMGO-driven TRPC4 calcium entry – cell-based, HEK293 TRPC4/mu-opioid, Fluo-4 calcium, dose response (AID 434942).
Test [10] concerns the target Short transient receptor potential channel 6 (Mus musculus) (UniProt Q61143). As to the kind of experiment: TRPC6 blockade by TRPC4 inhibitor hits – cell-based, HEK293, membrane potential dye, duplicate, selectivity assay for TRPC4 inhibitor project, confirmation (AID 434948;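 active = active in primary screen and both duplicates, each dropping signal beyond three positive-control SD with fluorescence still positive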). Conditions: HEK293 TRPC6, membrane potential dye fluorescence, at 10 µM, stimulated with maximal-effect acetylcholine; hits give high values.

Test [11] has the same target. The test is described as follows: TRPC6 opening by TRPC4 activator hits – cell-based, HEK293, membrane potential dye, duplicate, selectivity assay for TRPC4 activator project, confirmation (AID 434950;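 active = membrane potential signal rise above negative control mean plus 3 SD in both duplicates, also active in the earlier TRPC4 screen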). Conditions: HEK293 TRPC6, membrane potential fluorescence, at 10 µM; activation: hits give high values; outcome: activation.
Test [12] shares this target. The test is described as follows: positive modulators of mouse TRPC6 channel – HEK293 cells, membrane potential dye, duplicate, selectivity assay for TRPC4 potentiator project, confirmation (AID 434952;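 active = compound raising the membrane signal above positive-control mean plus 3 SD in both repeats, and a primary screen hit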). Conditions: HEK293 TRPC6, membrane potential dye fluorescence, at 10 µM, maximal acetylcholine added after compound; hits give high values.
Test [13] concerns the target Short transient receptor potential channel 4 (Mus musculus) (UniProt Q9QUQ5). The test is described as follows: calcium flux activators in TRPC4/5HT1a cells, counter-screen for TRPC4 activator project, cell-based, second counter screen, HEK293 TRPC4/5HT1a, Fluo-4 (AID 434977;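 active = calcium signal rise above buffer-control mean plus 5 SD in both duplicates, and also a hit in the primary screen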). The settings on record: Fluo-4 calcium flux, at 10 µM; hits give high values.
A short description of test [14]: serotonin-gated TRPC4 signal block – cell-based, second counter screen, HEK293 TRPC4/5HT1a, Fluo-4, counter-screen for TRPC4 inhibitor project, confirmation (AID 434978;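 active = primary screen active whose calcium signal fell more than 3 SD beyond the full-serotonin control mean in both duplicate plates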;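 note: serotonin given first at submaximal then at maximal dose after compound preincubation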). The settings on record: Fluo-4 calcium flux, at 10 µM, serotonin added to trigger calcium flux; hits give high values. On the technique in general: A counterscreen serves to expose hits that act by an unwanted route or on another target.

Test [15] relates to TRPC4 (mouse), co-expressed with 5HT1a in HEK293. The test is described as follows: enhancement of serotonin-evoked TRPC4 response – cell-based, second counter screen, HEK293 TRPC4/5HT1a, Fluo-4, counter-screen for TRPC4 potentiator project, confirmation (AID 434979;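 active = signal rise over 3 SD above mean of control wells given weak agonist, in both repeats and first screen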). Conditions: Fluo-4 calcium flux, at 10 µM, serotonin added at its EC20 dose; hits give high values.
Test [16] can be described thus: nonspecific calcium rise without TRPC4 – cell-based, HEK293 mu-opioid receptor line, counter-screen for TRPC4 activator project, confirmation (AID 449723;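 active = hit in primary screen, with calcium signal over 5 SD above buffer well mean in both duplicates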;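 note: counter screen cells carry the mu-opioid receptor alone and lack TRPC4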). The settings on record: HEK293 mu-opioid cells, Fluo-4 calcium fluorescence, at 10 µM; hits give high values.
The nature of test [17]: nonspecific potentiation of DAMGO calcium response – cell-based, HEK293 mu-opioid receptor line, counter-screen for TRPC4 allosteric potentiator project, confirmation (AID 449724;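 active = calcium signal rise more than 3 SD above the low-dose agonist control mean, in both duplicate plates and the primary screen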;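 note: HEK293 cells carrying mu-opioid receptor only with no TRPC4 channel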). Conditions: HEK293 mu-opioid receptor cells, Fluo-4 calcium flux, at 10 µM, compound added before EC20 DAMGO stimulus; hits give high values.

Sequence of Short transient receptor potential channel 4 (Mus musculus) (Q9QUQ5 whole entry, looked up): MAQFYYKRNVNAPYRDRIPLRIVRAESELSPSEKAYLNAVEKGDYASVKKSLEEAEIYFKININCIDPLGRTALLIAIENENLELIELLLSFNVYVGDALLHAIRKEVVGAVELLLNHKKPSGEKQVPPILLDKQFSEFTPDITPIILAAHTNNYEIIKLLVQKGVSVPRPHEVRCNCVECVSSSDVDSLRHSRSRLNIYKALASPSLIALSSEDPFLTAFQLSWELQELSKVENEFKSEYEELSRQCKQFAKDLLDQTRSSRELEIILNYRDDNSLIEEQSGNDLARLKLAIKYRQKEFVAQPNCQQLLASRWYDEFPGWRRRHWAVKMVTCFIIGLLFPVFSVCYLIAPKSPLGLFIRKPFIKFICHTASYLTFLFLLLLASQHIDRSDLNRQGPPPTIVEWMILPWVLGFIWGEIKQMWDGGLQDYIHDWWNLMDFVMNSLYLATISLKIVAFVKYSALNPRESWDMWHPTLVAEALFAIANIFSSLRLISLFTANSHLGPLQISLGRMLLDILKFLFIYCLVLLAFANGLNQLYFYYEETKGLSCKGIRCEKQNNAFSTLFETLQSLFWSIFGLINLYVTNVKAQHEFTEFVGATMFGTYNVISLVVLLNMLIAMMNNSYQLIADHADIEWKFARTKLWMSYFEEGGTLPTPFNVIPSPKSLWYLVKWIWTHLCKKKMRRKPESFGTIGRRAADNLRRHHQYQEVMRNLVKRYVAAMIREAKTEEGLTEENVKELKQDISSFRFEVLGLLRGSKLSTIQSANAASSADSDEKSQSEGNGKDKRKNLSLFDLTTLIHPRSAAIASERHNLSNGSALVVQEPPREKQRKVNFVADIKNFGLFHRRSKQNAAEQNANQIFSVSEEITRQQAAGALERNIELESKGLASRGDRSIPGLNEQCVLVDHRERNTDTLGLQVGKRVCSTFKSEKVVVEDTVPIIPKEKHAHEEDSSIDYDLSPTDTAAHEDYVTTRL
Sequence of Short transient receptor potential channel 6 (Mus musculus) (Q61143 whole entry, looked up): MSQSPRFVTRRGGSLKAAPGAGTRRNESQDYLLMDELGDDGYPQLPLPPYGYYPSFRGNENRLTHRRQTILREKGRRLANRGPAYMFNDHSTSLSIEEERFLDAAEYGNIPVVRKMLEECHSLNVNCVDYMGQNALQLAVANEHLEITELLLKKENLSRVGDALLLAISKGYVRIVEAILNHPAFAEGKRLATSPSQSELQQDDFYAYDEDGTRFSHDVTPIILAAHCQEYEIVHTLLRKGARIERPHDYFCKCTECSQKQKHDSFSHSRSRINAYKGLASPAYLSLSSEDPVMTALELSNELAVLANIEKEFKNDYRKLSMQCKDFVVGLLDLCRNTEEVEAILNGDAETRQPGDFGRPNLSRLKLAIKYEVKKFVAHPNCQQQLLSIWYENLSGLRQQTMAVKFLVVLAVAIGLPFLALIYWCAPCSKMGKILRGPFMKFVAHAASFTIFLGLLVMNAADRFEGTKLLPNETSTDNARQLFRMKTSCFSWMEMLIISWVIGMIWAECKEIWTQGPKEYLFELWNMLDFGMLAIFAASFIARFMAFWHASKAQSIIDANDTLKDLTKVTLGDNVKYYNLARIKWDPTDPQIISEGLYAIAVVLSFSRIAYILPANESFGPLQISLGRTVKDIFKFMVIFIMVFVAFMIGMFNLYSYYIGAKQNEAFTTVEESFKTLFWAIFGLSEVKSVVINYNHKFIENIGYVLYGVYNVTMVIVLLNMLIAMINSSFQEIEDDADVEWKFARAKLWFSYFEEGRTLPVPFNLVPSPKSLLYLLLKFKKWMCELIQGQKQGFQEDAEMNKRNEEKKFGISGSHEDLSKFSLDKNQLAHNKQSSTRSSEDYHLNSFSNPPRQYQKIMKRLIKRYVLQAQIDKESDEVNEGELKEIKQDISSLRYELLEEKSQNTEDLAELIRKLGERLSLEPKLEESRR

For `COc1ccc(CNC(=O)C(C)NCc2ccc(S(N)(=O)=O)cc2)cc1` (stereo not given), the result in [1], in test [2], in test [3], in [4], in test [5] and in test [6] was inactive. Besides, the outcome in test [7], in test [8], in test [9], in test [10], in [11] and in [12] was inactive. Further, the result in test [13], in test [14], in [15], in test [16] and in test [17] was inactive.

Regarding `O=C(CC1C(=O)NCCN1C(=O)Nc1ccccc1)Nc1cc(Cl)cc(Cl)c1` (stereo not given), the outcome in test [1], in [2], in [3], in test [5], in test [6] and in [7] was inactive. The result in test [8], in test [9], in [10], in test [11], in test [12] and in [13] was inactive. Further, the result in test [14], in test [16] and in test [17] was inactive. Also, the values for the potentiation in [4] and in test [15] were 15% (active) and 21.1% (active), respectively.

With `O=C(/C=C/c1ccc(Cl)cc1)N(Cc1ccccc1)C1CCS(=O)(=O)C1` (stereo not given), the result in test [1], in test [2], in test [3], in test [4], in test [5] and in [6] was inactive. Also, the result in test [7], in [8], in test [9], in test [10], in test [11] and in test [12] was inactive. Moreover, the outcome in test [13], in test [14], in [16] and in [17] was inactive. In addition, the potentiation in test [15] was 15.5% (active).

Regarding `C=CCn1c(SCC(=O)c2ccc(NS(=O)(=O)c3ccccc3)cc2)nnc1-c1cccs1`, the result in test [1], in test [2], in test [3], in [4], in test [5] and in test [6] was inactive. The result in test [7], in [8], in test [9], in test [10], in [11] and in test [12] was inactive. Moreover, the outcome in test [13], in [14], in test [16] and in [17] was inactive. Moreover, the potentiation in test [15] was 14% (active).

Turning to `c1ccc(Nc2nc(N3CCCCC3)nc(N3CCNCC3)n2)cc1`, the outcome in test [1], in test [2], in [3], in [4], in [5] and in test [6] was inactive. Moreover, the result in [7], in test [8], in test [9], in test [10], in [11] and in test [12] was inactive. The outcome in test [13], in [14], in test [16] and in test [17] was inactive. In addition, the potentiation in [15] is 44.6% (active).

For the compound `CC(C)(C)n1cnc2cc(NCc3ccc(Br)cc3)ccc21`, the outcome in test [1], in test [2], in test [3], in [4], in [5] and in test [6] was inactive. For the same compound, the result in [7], in test [8], in test [9], in [10], in test [11] and in test [12] was inactive. Moreover, the outcome in test [13], in test [14], in test [16] and in test [17] was inactive. In addition, the potentiation in test [15] was 8.63% (active).

`O=c1c2ccccc2nc(COc2ccccc2)n1/N=C/c1cc([N+](=O)[O-])ccc1O`: the result in test [1], in test [2], in [5], in test [6], in test [7] and in test [8] was inactive. Moreover, the outcome in [9], in test [10], in test [11], in test [12], in test [13] and in test [14] was inactive. Further, the result in test [16] and in [17] was inactive. For the same compound, the results for the potentiation in test [3], in test [4] and in test [15] were 11% (active), 23% (active) and 10.5% (active), respectively.

Consider `CC(C)(C)NCc1cc(Cl)ccc1OCc1cccs1`, for which the result in test [1], in test [2], in test [3], in [4], in [5] and in [6] was inactive. Further, the result in test [7], in [8], in test [9], in test [10], in test [11] and in test [12] was inactive. For the same compound, the outcome in test [13], in [14], in test [15], in [16] and in [17] was inactive.

Take `CC(CCc1ccc(O)cc1)N(C)CCc1ccccc1` (stereo not given): the result in test [1], in test [2], in test [3], in test [4], in test [5] and in test [6] was inactive. The outcome in test [7], in test [8], in [9], in [10], in [11] and in test [12] was inactive. Moreover, the outcome in [13], in [14], in test [15], in [16] and in test [17] was inactive.

For `Cc1ccc(C2N(c3cccc(Cl)c3)C(=O)C3CCCN32)o1` (stereo not given), the outcome in test [1], in [2], in [5], in test [6], in test [7] and in test [8] was inactive. Also, the result in [9], in test [10], in test [11], in [12], in test [13] and in test [14] was inactive. The outcome in [16] and in [17] was inactive. For the same compound, the potentiation in test [3] was 19% (active); in test [4], 16% (active); in [15], 13.4% (active).

As to `CC1=C(C(=O)NCCN2CCN(C)CC2)C2(CCC(C)CC2)OC1=O` (stereo not given), the outcome in [1], in test [2], in [3], in test [4], in test [5] and in test [6] was inactive. Further, the result in [7], in test [8], in test [9], in test [10], in test [11] and in [12] was inactive. Further, the result in [13], in test [14], in test [15], in test [16] and in [17] was inactive.

`CCCN1CCC(NC(=O)Cc2cccc(C)c2)CC1`: the outcome in [1], in test [2], in test [3], in test [4], in test [5] and in [6] was inactive. Besides, the result in test [7], in [8], in test [9], in test [10], in test [11] and in [12] was inactive. The outcome in [13], in test [14], in test [15], in test [16] and in test [17] was inactive.

As for `CCOc1ccc(-n2cnnn2)cc1S(=O)(=O)NCc1ccccc1`, the result in test [1], in [2], in test [3], in test [4], in test [5] and in [6] was inactive. The outcome in test [7], in [8], in [9], in [10], in test [11] and in test [12] was inactive. In addition, the result in test [13], in test [14], in test [15], in test [16] and in [17] was inactive.

`CCOC(=O)C1=C(C)N(c2ccccc2)C(=O)NC1c1cccc([N+](=O)[O-])c1` (stereo not given): the outcome in test [1], in [2], in test [3], in test [4], in test [5] and in test [6] was inactive. Besides, the outcome in [7], in test [8], in [9], in [10], in test [11] and in test [12] was inactive. Also, the outcome in test [13], in test [14], in test [16] and in [17] was inactive. Also, the potentiation in [15] is 9.17% (active).

Regarding `Cc1sc2nc(SCC(N)=O)n(C)c(=O)c2c1C`, the outcome in test [1], in [2], in test [3], in test [5], in [6] and in [7] was inactive. The outcome in [8], in [9], in test [10], in [11], in [12] and in test [13] was inactive. For the same compound, the outcome in [14], in [16] and in test [17] was inactive. The potentiation in test [4] was 16% (active); in test [15], 26.5% (active).
